Laboratory results: PubChem BioAssay AID492956 (The Scripps Research Institute Molecular Screening Center, 2010)
The whole screen tested about 340,000 compounds, of which about 3,300 (0.97%) were called active.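 How the source made its calls: active means inhibition above the mean over all tested compounds plus 3 SD (cut at about 30% in these data); inactive means the rest.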 What follows is part of a selection rich in actives, with near analogues and random picks from the rest.

What follows are compounds tested against Platelet-activating factor acetylhydrolase 2, cytoplasmic (Homo sapiens) (UniProt Q99487) (assay: PAFAH2 enzyme inhibitors, primary screen, biochemical, fluorescence polarization, human (AID 492956;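 further: inhibitors block probe labeling of enzyme so polarization drops; 0% = enzyme with DMSO and 100% = wells lacking PAFAH2 protein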)). Conditions: recombinant PAFAH2, FP-rhodamine activity probe, at 3.39 µM, stronger effect = higher value.

Structure (SMILES) | inhibition
O=C(CCNS(=O)(=O)c1ccccc1)Nc1ccc(Cl)cc1C(=O)c1ccccc1 | -0.4% (inactive)
COc1ccc(N2C(=O)/C(=C/c3ccco3)C(=O)NC2=S)cc1 | 59.1% (active)
COc1ccc(-n2c(-c3ccccc3)nc3ccccc3c2=O)cc1 | -4.87% (inactive)
Cc1cccc(N2C(=O)NC(=O)/C(=C\c3cnn(-c4ccccc4)c3)C2=O)c1 | 38.8% (active)
CC(Cc1cccs1)NCc1ccc(Cl)cc1 (stereo not given) | 4.46% (inactive)
C=CCN1C(=O)NC(=O)/C(=C/c2ccc(OCC(=O)Nc3ccc(C)cc3)cc2)C1=O | 5.48% (inactive)
CC12CCC(O)CC1CCC1C2CCC2(C)C(C(=O)CC(O)C(F)(F)F)CCC12 (stereo not given) | 2.7% (inactive)
O=C(COC(=O)c1ccccc1)Nc1ccc(Cl)cc1C(=O)c1ccccc1 | 45% (active)
O=C1NC(=O)N(c2ccc(F)cc2)C(=O)/C1=C/c1ccc2c(c1)CCCN2Cc1ccccc1 | 6.73% (inactive)
CC12CCC3C(CCC4CC(=O)CCC43C)C1CC(=NO)C2=O (stereo not given) | 5.08% (inactive)
O=C(Cn1c(=O)n(CC2CS2)c2ccccc21)N1CCCCC1 (stereo not given) | -1.23% (inactive)
CC(C)CN1CCN(Cc2ccccc2C(F)(F)F)CC1CCO (stereo not given) | 4.28% (inactive)
COc1cccc(N2C(=O)NC(=O)/C(=C\c3cn(C)c4ccccc34)C2=O)c1 | 53% (active)
CCN1CCN(c2nc3c(c(=O)[nH]2)CCC3)CC1 | 1.82% (inactive)
C[C@]12CCCCC1=CC(=O)C1C2CC[C@@]2(C)C1C[C@@H](F)[C@@H]2O (stereo not given in full) | 2.89% (inactive)
CCN(CC)C(=O)Oc1ccc(NC(=O)N2CCOCC2)cc1 | 6.33% (inactive)
NCCc1ccc(S(=O)(=O)F)cc1 | 86% (active)
Cc1ccc(S(=O)(=O)N(C)c2ccc(C(=O)NCC3(N(C)C)CCCCC3)cc2)cc1 | -2.88% (inactive)
CCN1CCN(c2ccc([N+](=O)[O-])cc2C#N)CC1 | 9.87% (inactive)
O=C1NC(=O)N(c2ccccc2)C(=O)/C1=C/c1ccc([N+](=O)[O-])s1 | 38.4% (active)
COc1ccccc1N=C1SCCCN1C | 5.93% (inactive)
O=C(N/N=C/c1c(O)n(C2CC2)c(=S)[nH]c1=O)c1ccccc1Cl | -27.8% (inactive)
COc1ccc2[nH]c3c(c2c1)CCN[C@H]3C | -4.46% (inactive)
CCc1nc2ccccc2c(=O)n1-c1cccc(OC)c1 | 0.9% (inactive)
COc1ccc(C(=O)C2CCCN(Cc3ccc(C)s3)C2)cc1OC (stereo not given) | 1.55% (inactive)
CN1CCN(C(=S)SCC(=O)Nc2ccc(Cl)cc2C(=O)c2ccccc2)CC1 | 5.69% (inactive)
Cc1c(C(=O)O)cccc1-n1c(C)cc(/C=C2\C(=O)NC(=O)N(c3ccc4c(c3)OCO4)C2=O)c1C | 14.2% (inactive)
CC(C)c1ccc(-n2c(O)c(/C=N/N3CCOCC3)c(=O)[nH]c2=S)cc1 | -8.3% (inactive)
N=c1ccccn1Cc1ccccc1 | 1.19% (inactive)
Cc1ccnc(-n2c(C)cc(/C=C3\C(=O)NC(=S)N(C)C3=O)c2C)c1 | -2.99% (inactive)
